Test results as given in PubChem BioAssay (NCATS).
Where “and” joins values, the source holds several entries; their conditions need not be identical. Equal entries are not always repeated. Results filed as inconclusive are left out. Some compounds were tested as several samples or in several runs, with calls that do not always agree. Calls of active or inactive are those of the source. Calls come from the whole dose curve; as a rule, active = well fitted curve in the direction sought with a large enough effect; inconclusive = small, poorly fitted or top-dose-only effect, or another doubt; inactive = no such curve, though single readings can be large; an effect the other way counts as inactive or inconclusive.

What was measured:
[1] = Viability qHTS for spleen associated tyrosine kinase inhibitor (SYKi) naive MV4-11 cells (AID 1963823); note: nearly all actives have a fitted effect of over 40% in size
Summary of the method: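 Luminescence from CellTiter-Glo, developed 10 min at room temperature, gave viability of MV4-11 cells never exposed to SYK inhibitor. Cells (500/well) had been incubated with compounds for 72 hr under standard culture conditions.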

[2] = Viability qHTS for spleen associated tyrosine kinase inhibitor (SYKi) drug resistant MV4-11 cells (AID 1963824); note: nearly all actives have a fitted effect of over 35% in size
Summary of the method: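 SYK-inhibitor-resistant MV4-11 AML cells were seeded at 500 per well onto compound and cultured 72 hours (37 °C, 5% CO2). CellTiter-Glo was then added, and after 10 min at room temperature, luminescence gave viability.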

[3] = Cellular viability qHTS for adrenocortical cancer (ACC) cell line SW-13 (AID 1963989); conditions: SW-13 ACC cells viability, CellTiter-Glo, 48 h; activity (max response): stronger effect = lower value; note: nearly all actives have a fitted effect of over 65% in size;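 for activity (max response): cells grown in serum-free medium with ITS supplement; % is set by controls: 0 for no effect and ±100 for the full control effect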
Summary of the method: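 Luminescent ATP read-out (CellTiter-Glo, 20 min at room temperature) measured metabolically competent SW-13 cells after 48 h compound treatment. Final concentrations spanned up to 46 uM; bortezomib served as positive control.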

[4] = Cellular viability qHTS for adrenocortical cancer (ACC) cell line NCI-H295R (AID 1963990); note: nearly all actives have a fitted effect of over 60% in size
Summary of the method: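 IC50 and maximal efficacy derive from four-parameter logistic modelling of titration curves, with reads scaled between DMSO-only wells (0%) and doxorubicin hydrochloride (100% inhibition). Compounds spanned up to 46 uM over 48 h.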
Potency is the fitted concentration of half-maximal effect.

| SMILES | Potency [1] | Potency [2] | Potency [3] | Potency [4] | activity (max response) [3] |
| --- | --- | --- | --- | --- | --- |
| COc1cc2c(cc1O)CCN[C@]21CS[C@@H]2c3c(OC(C)=O)c(C)c4c(c3[C@H](COC1=O)N1[C@@H]2[C@H]2c3c(cc(C)c(OC)c3O)C[C@@H]([C@@H]1O)N2C)OCO4 | 0.0014 µM (active) | 0.0015 µM (active) | 0.0038 µM (active) | 0.0094 µM (active) | – |
| CC(C)NCC(O)COc1cccc2[nH]ccc12 (stereo unspecified) | inactive | inactive | – | inactive | -13.8% (inactive) |
| O=C(O)c1cc(O)c(O)c(O)c1 | inactive | 13.3 µM (active) | – | inactive | -1.2% (inactive) |
| CCCCOC(=O)c1ccc(O)cc1 | inactive | inactive | – | inactive | -18.3% (inactive) |
| NC(CC1c2ccccc2Oc2ccccc21)(C(=O)O)C1CC1C(=O)O (stereo unspecified) | inactive | inactive | – | inactive | 1.03% (inactive) |
| CN(C)CCCOc1nn(Cc2ccccc2)c2ccccc12 | inactive | inactive and 13 µM (active) | 11.6 µM (active) | 14.6 µM (active) | – |
| CNc1ncc2cc(-c3cc(NC(=O)NCCC(C)(C)C)c(F)cc3C)c(C)nc2n1 | 0.103 µM (active) | 0.164 µM (active) | – | 17.8 µM (active) | – |
| OCCN1CCN(CC/C=C2/c3ccccc3Sc3ccc(C(F)(F)F)cc32)CC1 | 21.1 µM (active) | 21.1 µM (active) | – | 16.4 µM (active) | – |
| CC(=O)O[C@]1(C(C)=O)CC[C@H]2[C@@H]3C=C(C)C4=CC(=O)CC[C@]4(C)[C@H]3CC[C@@]21C | inactive and 16.6 µM (active) | 14.8 µM (active) | – | inactive | 8.88% (inactive) and -22.2% (inactive) |
| CCOc1cc2ncc(C#N)c(Nc3ccc(OCc4ccccn4)c(Cl)c3)c2cc1NC(=O)/C=C/CN(C)C | 126 nM (active) and 525 nM (active) | 224 nM (active) and 525 nM (active) | – | 2 µM (active) | – |
| O=C(/C=C/c1ccc2ccc(C(F)(F)F)cc2n1)c1ccncc1 | 0.934 µM (active) | 0.934 µM (active) | – | 4.47 µM (active) | – |
| c1ccc(-c2cc(CCC3CCNCC3)c3ccccc3n2)cc1 | 7.42 µM (active) | 6.61 µM (active) | – | 15.8 µM (active) | – |
| CC[C@@](C)(Nc1ccnc(-c2c[nH]c3ncccc23)n1)C(=O)NCC(F)(F)F | 14.6 µM (active) | 16.4 µM (active) | – | inactive | 0.931% (inactive) |
| c1ccc2sc(SN3CCOCC3)nc2c1 | inactive | inactive | – | inactive | – |
| CCO[C@@H]1O[C@H](C(COCc2ccccc2)OCc2ccccc2)[C@H](OCc2ccccc2)[C@H]1O (stereo partly specified) | 15 µM (active) | 11.9 µM (active) | – | 23.1 µM (active) | – |
| Cc1nnc(C[C@@H]2C=C(c3ccc(Cl)cc3)c3ccccc3-n3c(C)nnc32)o1 | 0.235 µM (active) | 0.296 µM (active) | – | 6.31 µM (active) | – |
| COc1ccc(S(=O)(=O)N[C@@H](CNc2nc(C)nc(N3CCC(c4ccc5c(n4)NCCC5)CC3)c2C)C(=O)O)cc1 | inactive | inactive | – | inactive | – |
| C[C@H](NC(=O)CCC(F)(F)F)C(=O)N[C@@H]1C(=O)N(CCO)c2ncccc2-c2ccccc21 | inactive | inactive | – | inactive | – |
| Cc1c(O)cccc1C(=O)N[C@@H](CSc1ccccc1)[C@H](O)CN1C[C@H]2CCCC[C@H]2C[C@H]1C(=O)NC(C)(C)C | 23.7 µM (active) | 13.3 µM (active) | – | 6.51 µM (active) | – |
| Oc1ccc(/C=C/c2cc(O)cc(O)c2)cc1 | 16.6 µM (active) | 18.6 µM (active) | – | inactive | – |
| CC(=O)N1c2ccc(-c3ccc(C(=O)O)cc3)cc2[C@H](Nc2ccc(Cl)cc2)C[C@@H]1C | 0.0525 µM (active) | 0.059 µM (active) | – | 3.98 µM (active) | – |
| CCCC(CCC)C(=O)Nc1ccn([C@@H]2O[C@H](CO)[C@@H](O)C2(F)F)c(=O)n1 | 0.411 µM (active) | 0.58 µM (active) | – | inactive | – |
| COc1cccc(OCCCN)c1-c1cc(Nc2cnc(C#N)cn2)n[nH]1 | 14.6 nM (active) and 5.9 nM (active) | 0.0116 µM (active) | – | inactive | – |
| Cc1cccc(/C=N/Nc2cc(N3CCOCC3)nc(OCCc3ccccn3)n2)c1 | 1.32 µM (active) | 0.296 µM (active) | – | 28.2 µM (active) | – |
| CCC(=O)N1CCOc2c(cc(-c3cc(OC)cc(OC)c3)cc2C(=O)N[C@H]2CCCN(C)C2)C1 | 16.6 µM (active) | 9.34 µM (active) | – | inactive | – |
| COc1cc(C(=O)NC(N)=Nc2ccc(C)c(NC(=O)c3ccc(-c4ccccc4)cc3)c2)cc(OC)c1OC | 14.8 µM (active) | 8.33 µM (active) | – | 10 µM (active) | – |
